The whole screen tested about 68,000 compounds, of which about 2,700 (4%) showed an effect of 50% or more. Many of the other results were omitted from the sample, so strong results are more common in it than they were.
tested on: Plasmodium berghei; test: Screen against P. berghei liver stage (PbLuc), transformed with Luciferase, at 2uM; type: functional, HepG2; details: tested at 2 uM

First: CCN1CCN(C2CCN(Cc3ccc(Cl)s3)CC2)C1=O
Second: Cc1cc(CN2CCC(c3ccnn3CCO)CC2)no1
The INHIBITION of the first is lower: 18.52% for the first, 20.28% for the second.

Compared with `COCC1CC2(CCN(Cc3ccccn3)CC2)CN1c1ncccn1` (stereo unspecified), `c1ccc(CO[C@@H]2CO[C@@]3(CCN(Cc4ccccn4)C3)C2)nc1` is higher in INHIBITION: -23.78% for the first, 40.25% for the second.

First: Cc1nnc(SCCNc2cc(C3CC3)ncn2)s1
Second: Cc1nnc(SCCCNc2cc(C3CC3)ncn2)s1
The INHIBITION of the first is lower: 12.17% for the first, 60.35% for the second.

Going from `COc1cc(NCCCSc2nnc(C)s2)ncn1` to `COCCCNc1ncc(-c2cccc(F)c2)c(-c2nccn2C)n1`, the INHIBITION rises from -29.43% to -18.57%.

Compared with `COc1cc(S(=O)(=O)N2CCCc3ccccc32)cc(C(=O)O)c1OC`, `COc1cc(S(=O)(=O)N2CCc3ccccc32)cc(C(=O)O)c1OC` is lower in INHIBITION: 56.72% for the first, 12.65% for the second.

Compared with `COc1cc(S(=O)(=O)N2CCc3ccc(Cl)cc32)cc(C(=O)O)c1OC`, `COc1ccc(Cl)cc1C(=O)N1C[C@H](C(C)C)[C@@H](N)C1` is lower in INHIBITION: 6.3% for the first, 5.88% for the second.

First: O=C(c1cnccn1)N1CCOCC2(CCN(C3CCOCC3)C2)C1 (stereo unspecified)
Second: Cn1cc(CN2CC3(CCN(C(=O)c4cscn4)C3)C2)cn1
The INHIBITION of the first is higher: 26.14% for the first, -9.1% for the second.

Compared with `Cc1nc(CN2C[C@@H](CN3CCOCC3)[C@@H](CO)C2)c2ccccn12`, `c1cncc(N2CCO[C@H]3CN(CC4CCOC4)C[C@H]32)c1` (stereo partly specified) is lower in INHIBITION: 25.81% for the first, 19.51% for the second.

First: O=S(=O)(Cc1ccc(Br)cc1)NCCO
Second: NCCNS(=O)(=O)Cc1ccc(Br)cc1
The INHIBITION of the first is lower: 17.51% for the first, 50.59% for the second.

First: NCCCNS(=O)(=O)Cc1ccc(Br)cc1
Second: CCS(=O)(=O)NCCNC(=O)c1cnc(-c2ccccc2)nc1
The INHIBITION of the first is higher: 5.28% for the first, -22.82% for the second.

Going from `COc1ccc(C(=O)NCCN2CCC(c3cccs3)CC2)cc1OC` to `Cc1csc(C(=O)NCCN2CCC(c3cccs3)CC2)c1`, the INHIBITION falls from 66.04% to 18.23%.

First: CC(=O)NCCN1CCC(c2cccs2)CC1
Second: NC(=O)C1CCN(CCCNC(=O)Nc2nccs2)CC1
The INHIBITION of the first is lower: 26.64% for the first, 28.14% for the second.

Going from `O=C(Cn1cc(-c2ccccc2)ncc1=O)Nc1ncc[nH]1` to `CC(=O)NCCNC(=O)c1cnc(-c2ccccc2)nc1`, the INHIBITION rises from -80.35% to 19.47%.

Compared with `COCCNc1ncc(-c2cccc(OC)c2)c(-c2nccn2C)n1`, `COCCNc1ncc(-c2cccc(F)c2)c(-c2nccn2C)n1` is lower in INHIBITION: 54.87% for the first, 27.12% for the second.

Going from `CCOCCCNc1ncc(-c2cccc(F)c2)c(-c2nccn2C)n1` to `Cn1ccnc1-c1nc(NC2CCCC2)ncc1-c1cccc(F)c1`, the INHIBITION falls from 55.72% to 14.3%.

Compared with `COCCNc1ncc(-c2cc(C)no2)c(-c2ccco2)n1`, `COCCN(Cc1cccnc1)S(=O)(=O)c1cc(C)ccc1F` is higher in INHIBITION: -29.24% for the first, 37.79% for the second.

Compared with `CN(C)C(=O)COCc1cncc2c1CCN(Cc1cnn(C)c1)C2`, `Cc1nc(CNC(=O)N(C)Cc2cnn(C)c2)cs1` is higher in INHIBITION: 14.91% for the first, 29.19% for the second.

First: Cc1ccc2c(n1)N(C)CCN(Cc1ccco1)C2
Second: Cc1ccc(N2CCN(C3CCc4ccccc4C3)CC2)nn1 (stereo unspecified)
The INHIBITION of the first is lower: 29.89% for the first, 30.66% for the second.

Going from `Cc1cnc(CN2C[C@H]3CC(Oc4ccccc4)C[C@H]3C2)cn1` (stereo partly specified) to `c1ccc(OC2C[C@@H]3CN(Cc4cnccn4)C[C@@H]3C2)cc1` (stereo partly specified), the INHIBITION rises from 25.06% to 50.32%.

First: CN(C)S(=O)(=O)N1CCC2(CC1)CC(Oc1ccccn1)CO2 (stereo unspecified)
Second: CS(=O)(=O)N1CCC2(CC1)CC(Oc1ccccn1)CO2 (stereo unspecified)
The INHIBITION of the first is higher: 56.78% for the first, -0.23% for the second.

First: CN(C)S(=O)(=O)N1CCC[C@]2(C[C@@H](Oc3ccccn3)CO2)C1
Second: c1ccc(CN2CC[C@]3(C[C@@H](Oc4ccccn4)CO3)C2)nc1
The INHIBITION of the first is higher: 19.61% for the first, 8.1% for the second.

First: c1ccc(OC2COC3(CCN(Cc4ccccn4)CC3)C2)cc1 (stereo unspecified)
Second: O[C@@H]1CN(Cc2cnccn2)C[C@H]1Oc1ccccc1
The INHIBITION of the first is higher: 62.15% for the first, 26.14% for the second.

First: COc1ccc2cc(-c3n[nH]cc3CN3CCSCC3)ccc2c1
Second: Cc1cc(CN2CCC(CNS(=O)(=O)c3ccc(Br)s3)CC2)c(C)o1
The INHIBITION of the first is higher: 30.34% for the first, 23.96% for the second.

Going from `CN(C)C(=O)CO[C@@H]1CC[C@H]2[C@H]1OCCN2c1ncc(F)cn1` to `Cc1noc(C)c1-c1cc(CC2CCN(C(=O)c3cc[nH]n3)C2)ncn1` (stereo unspecified), the INHIBITION falls from 34.89% to -15.34%.

First: CC(C)Cc1nc(CSCC(=O)N2CCC(C)CC2)no1
Second: CCn1cnnc1CNC(=O)N1CCC(C)CC1
The INHIBITION of the first is lower: -32.8% for the first, 56.4% for the second.

Going from `O=C(Nc1ccc(F)c(Br)c1)N1CCCC1` to `CCn1cnnc1CNC(=O)N1CCCC1`, the INHIBITION rises from -5.87% to 33.82%.

Compared with `CC(C)CC(NC(=O)c1cccs1)c1nc2cccnc2n1C` (stereo unspecified), `CC(C)N(C)CCCNC(=O)c1cnc(-c2ccccc2)nc1` is higher in INHIBITION: -19.86% for the first, 67.83% for the second.

Going from `O=C(Nc1cccnc1)[C@H]1CN(Cc2ccccn2)C[C@H]2OCC[C@@H]12` to `CC(C)CCN1C[C@@H]2C[C@H](C(=O)Nc3cccnc3)[C@H](C1)O2`, the INHIBITION rises from -43.55% to 26.76%.

Going from `Cc1cc(-c2nc(-c3ccccn3)nn2C2CCN(C)CC2)nc(C)n1` to `Cc1noc(C)c1-c1cccc(CC2CCN(C(=O)c3cc[nH]n3)C2)n1` (stereo unspecified), the INHIBITION falls from 14.19% to -8.23%.

First: CC1(CO)COC(Cc2ccc(Cl)cc2)=N1 (stereo unspecified)
Second: CCN(Cc1ccc2c(c1)OCO2)C(=O)c1ccc(C)[nH]c1=O
The INHIBITION of the first is lower: -6.98% for the first, 0.26% for the second.

Compared with `CS(=O)(=O)N1CCC2(CCCN(CCCc3ccccc3)C2=O)C1` (stereo unspecified), `O=C1N(CCCc2ccccc2)CCCC12CCN(C(CO)CO)C2` (stereo unspecified) is higher in INHIBITION: -57.67% for the first, 7.13% for the second.

First: O=C1N(CCc2ccccc2)CCCC12CCN(C(CO)CO)C2 (stereo unspecified)
Second: O=C(NCCCN1CCOCC1)c1ccnc(OCc2ccccc2)c1
The INHIBITION of the first is higher: 57.92% for the first, -47.27% for the second.

Compared with `Cc1noc(C)c1-c1cncc(CC2CCN(C(=O)c3cc[nH]n3)C2)n1` (stereo unspecified), `Cc1cc(C)nc(N2CCC(c3cc(CCO)[nH]n3)C2)n1` (stereo unspecified) is lower in INHIBITION: 61.16% for the first, -92.86% for the second.

Going from `Cc1ncc2c(c1CNC(=O)C1(C)CCCCO1)CCNC2` (stereo unspecified) to `Cc1ncc2c(c1CNC(=O)C1(C)CCCO1)CCNC2` (stereo unspecified), the INHIBITION rises from -17.55% to 21.72%.

First: Cc1ncc2c(c1CNC(=O)C1(C)CC1)CCNC2
Second: Cc1ccc(C(=O)N2CCC3(CCC(=O)N(CC(C)O)C3)CC2)c(O)c1 (stereo unspecified)
The INHIBITION of the first is higher: 51.9% for the first, -0.85% for the second.

Compared with `O=C(NCCn1ccc(-c2ccncc2)n1)C1CC1`, `CCN(CC)CCNC(=O)c1cnc(-c2ccccc2)nc1` is higher in INHIBITION: -19.3% for the first, -16.21% for the second.

First: Fc1cc(Cl)cnc1N1CCCC(c2nccn2Cc2ccncc2)C1 (stereo unspecified)
Second: Cc1cc(C2CCCN(S(=O)(=O)c3cn[nH]c3)C2)ccn1 (stereo unspecified)
The INHIBITION of the first is lower: 17.69% for the first, 49.07% for the second.

Compared with `CCN1C[C@@H]2C[C@H](C(=O)Nc3ccccc3)[C@H](C1)O2`, `CC(C)CCN1C[C@@H]2C[C@H](C(=O)Nc3ccccc3)[C@H](C1)O2` is higher in INHIBITION: 37.65% for the first, 73.15% for the second.

First: O=C(NCc1ccccc1)[C@H]1C[C@H]2CN(S(=O)(=O)C3CC3)C[C@@H]1O2
Second: CN(C)S(=O)(=O)N1C[C@@H]2C[C@H](C(=O)NCc3ccccc3)[C@H](C1)O2
The INHIBITION of the first is higher: 14.94% for the first, -32.96% for the second.

First: CC(C)CS(=O)(=O)N1C[C@@H]2C[C@H](C(=O)NCc3ccccc3)[C@H](C1)O2
Second: Cc1cc2ccccc2n1CCC(=O)NCCS(C)(=O)=O
The INHIBITION of the first is higher: 75.33% for the first, -67.22% for the second.

First: Cc1nnn2c1COC(CNC(=O)c1cccn1C)C2 (stereo unspecified)
Second: CCn1cnnc1CNC(=O)N1CCN(c2ccccc2O)CC1
The INHIBITION of the first is higher: 42.4% for the first, -3.06% for the second.

First: Cc1cc(Br)c(O)c(-c2nc(N3CCCCC3)sc2C)c1
Second: CCn1cnnc1CNC(=O)N1CCCCCC1
The INHIBITION of the first is higher: 14.95% for the first, -8.32% for the second.

Going from `CN(Cc1cnn(C)c1)S(=O)(=O)N1CCCCCC1` to `CCn1cnnc1CNC(=O)N1CCC(CN2CCCCCC2)CC1`, the INHIBITION falls from 47.68% to 27.47%.

Going from `Cc1noc(C(C)N2CCN(CC(=O)N3CCCC3)CC2)n1` (stereo unspecified) to `CCc1noc(C(C)N2CCC(C(=O)Nc3cnn(CC)c3)CC2)n1` (stereo unspecified), the INHIBITION falls from -14.01% to -56.72%.

Going from `C1CCC(c2nn3c(C4CCCO4)nnc3s2)C1` (stereo unspecified) to `C1CCC(c2nnc3sc(C4CCCO4)nn23)C1` (stereo unspecified), the INHIBITION falls from 79.8% to -11.31%.

Going from `C1CCC(c2nnc3sc(C4CCOC4)nn23)C1` (stereo unspecified) to `O=C(Nc1cnc2n1CCCC2)C1CCCN1C1CCNCC1` (stereo unspecified), the INHIBITION falls from 4.12% to -26.04%.

Going from `COC(=O)CCNC(=O)c1ccc(OCc2ccccc2)nc1` to `CN(C)CCCNC(=O)c1ccnc(OCc2ccccc2)c1`, the INHIBITION rises from -45.68% to 52.85%.

Compared with `CN(CCNC(=O)c1cnc(-c2ccccc2)nc1)S(C)(=O)=O`, `CS(=O)(=O)NCCNC(=O)c1cnc(-c2ccccc2)nc1` is higher in INHIBITION: -50.8% for the first, 73.01% for the second.

First: Cn1cc(NS(=O)(=O)c2ccc(C(F)(F)F)cc2)ccc1=O
Second: NC(=O)NC(=O)CCSCc1coc(-c2cccc(Cl)c2)n1
The INHIBITION of the first is higher: 21.83% for the first, 16.25% for the second.

Going from `Cc1nc(CC(C)C)cc(C(=O)N2C[C@@H](CN(C)C)[C@@H](CO)C2)n1` to `CCN(CC)C1CCN(C(=O)NCc2nncn2CC)CC1`, the INHIBITION rises from 3.46% to 55.52%.

Compared with `CCn1cnnc1CNC(=O)N1CCN(c2nccs2)CC1`, `CCn1cnnc1CNC(=O)N1CCN(c2cccs2)CC1` is higher in INHIBITION: 17.31% for the first, 54.85% for the second.

Compared with `CCn1cnnc1CNC(=O)N1CCC(C(=O)NC)CC1`, `CCn1cnnc1CNC(=O)N1CCC(O)CC1` is higher in INHIBITION: -29.11% for the first, -0.05% for the second.

Compared with `CCn1cnnc1CNC(=O)N1CCOCC1`, `CCN(CCC1CCN(C(=O)NCc2nncn2CC)CC1)CC1CC1` is higher in INHIBITION: 27.31% for the first, 56.4% for the second.
